Reference: PubChem BioAssay (NCATS)
Several values for one entry are separate records, joined by “and”; a condition that tells them apart may be missing. Equal entries are not always repeated. Records with an inconclusive call do not appear. Activity calls are given as the source filed them. Unless noted, calls come from the whole dose curve; as a rule, active = well fitted curve in either direction with a large enough effect (not every such curve was filed as active); inconclusive = small, poorly fitted or top-dose-only effect, or another doubt; inactive = flat fitted curve, though single readings scatter.

Tests used:
[1] = biological target: Lysosomal acid glucosylceramidase (Homo sapiens) (UniProt P04062); experiment: Glucocerebrosidase-p2 (AID 348; in the data active = potency below about 10 µM; note: potency is the fitted concentration of half-maximal effect); details: purified GBA, blue fluorogenic substrate, 40 min
Outline: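 Compounds titrated from 0.6 nM upwards against 0.2 nM enzyme in pH 5.9 citric acid/KH2PO4, taurocholate, tween-20; blue fluorogenic substrate 80 uM, 40 min room temperature, stopped and read Ex 365/Em 440 for AC50.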

[2] = AP1 Signaling Pathway (AID 357); details: ME-180 AP-1-bla reporter, EGF-induced, beta-lactamase ratio, 5 h; at 7.69 µM (top of the series) unless noted;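 note: ME-180 reporter cells stimulated with EGF at its EC50 level; % is set by controls: 0 for no effect and ±100 for the full control effect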
Outline: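 Cells are seeded overnight, exposed to compound titrations and an EC50 level of EGF for 5 hours at 37 °C, then loaded with CCF4 dye for 2.5 hours. Beta-lactamase activity under the AP-1 element is read as a blue/green ratio.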

[3] = NFAT Signaling Pathway (AID 444); details: Jurkat NFAT-bla M1, carbachol, beta-lactamase ratio, 5 h; at 7.69 µM (top of the series) unless noted;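 note: carbachol stimulus at about its EC50 of 1 µM final; % is set by controls: 0 for no effect and ±100 for the full control effect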
Outline: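 Read-out: CCF4 FRET ratio (460 nm/530 nm) after 1 h RT dye loading, used for %activity and AC50 from titration series. Cells: Jurkat NFAT-β-lactamase/M1 line, treated with compound plus 1 uM carbachol for 5 h, 37 °C.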

[4] = Stat Signaling Pathway (AID 446); details: ME-180 SIE beta-lactamase reporter, IL-6 stimulated, 5 h; at 7.69 µM (top of the series) unless noted;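 note: ME-180 cervical cancer cells given 40 pM IL-6 alongside compound; SIE-controlled beta-lactamase reporter measured as 460/530 nm FRET emission ratio; % is set by controls: 0 for no effect and ±100 for the full control effect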
Outline: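 Screening format detects activators and inhibitors alike: ME-180 SIE-bla cells stimulated at 40 pM IL-6 for 5 hrs with compound, then dual-emission beta-lactamase read at 405 nm excitation.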

[5] = biological target: Glucocorticoid receptor (Homo sapiens) (UniProt P04150); experiment: GR-GFP Redistribution (AID 450;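 active = compounds whose dose series gives a full or clear partial fitted curve of increased nuclear translocation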; note: potency is the fitted concentration of half-maximal effect); details: U2OS GR-GFP nuclear translocation, laser cytometry, 2 h
[6] = biological target: Glucocorticoid receptor (Homo sapiens) (UniProt P04150); experiment: GR-EFC Redistribution (AID 451; calls by dose curve; note: potency is the fitted concentration of half-maximal effect); details: CHO-K1 GR-EFC translocation, beta-gal luminescence, 2 h
Outline: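 Translocation of GR-ED fusion to nuclear EA restores b-gal, read by luminescence after 1 h room-temperature detection. Engineered CHO-K1 biosensor cells, 1,000/well, exposed 2 h at 37 C to titrations up to 46 uM final.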

[7] = biological target: Mitogen-activated protein kinase 10 (Mus musculus) (UniProt Q61831); experiment: JNK3 AlphaScreen Assay (AID 530); details: JNK3 lysate, c-Jun phosphorylation; series mostly up to 11.4 µM;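 note: kinase came from lysate of stimulated human HepG2 cells; signal reports phosphorylation of biotinylated GST-cJun 1-79 at Ser73 with 10 µM ATP; % is set by controls: 0 for no effect and ±100 for the full control effect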
Outline: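 Room-temperature AlphaScreen kinase assay; pre-activated HepG2 lysate as JNK3 source, biotin-GST-cJun(1-79) substrate, 10 uM ATP, compound 15 min preincubation.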

[8] = biological target: 3',5'-cyclic-AMP phosphodiesterase 4B (Homo sapiens) (UniProt Q07343); experiment: qHTS Assay for Inhibitors of PDE-IV (AID 607; active = well fitted activation curve with a large enough effect in the main read-out, with a control signal flat, not every such curve was filed as active; note: % of control where 0% means no effect); details: HEK293 ACTOne CNG channel cells, membrane potential fluorescence; series mostly up to 22.9 µM
Outline: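 The readout is membrane depolarisation from a cAMP-sensing CNG channel, detected with a potential dye at ex 535/em 590. Cells were HEK293-derived (endogenous PDE-IV) at 1000 cells/well, titrated up to 22.9 uM final.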

Glucocorticoid receptor (Homo sapiens), sequence (P04150 whole entry, looked up, the tested form may be a part): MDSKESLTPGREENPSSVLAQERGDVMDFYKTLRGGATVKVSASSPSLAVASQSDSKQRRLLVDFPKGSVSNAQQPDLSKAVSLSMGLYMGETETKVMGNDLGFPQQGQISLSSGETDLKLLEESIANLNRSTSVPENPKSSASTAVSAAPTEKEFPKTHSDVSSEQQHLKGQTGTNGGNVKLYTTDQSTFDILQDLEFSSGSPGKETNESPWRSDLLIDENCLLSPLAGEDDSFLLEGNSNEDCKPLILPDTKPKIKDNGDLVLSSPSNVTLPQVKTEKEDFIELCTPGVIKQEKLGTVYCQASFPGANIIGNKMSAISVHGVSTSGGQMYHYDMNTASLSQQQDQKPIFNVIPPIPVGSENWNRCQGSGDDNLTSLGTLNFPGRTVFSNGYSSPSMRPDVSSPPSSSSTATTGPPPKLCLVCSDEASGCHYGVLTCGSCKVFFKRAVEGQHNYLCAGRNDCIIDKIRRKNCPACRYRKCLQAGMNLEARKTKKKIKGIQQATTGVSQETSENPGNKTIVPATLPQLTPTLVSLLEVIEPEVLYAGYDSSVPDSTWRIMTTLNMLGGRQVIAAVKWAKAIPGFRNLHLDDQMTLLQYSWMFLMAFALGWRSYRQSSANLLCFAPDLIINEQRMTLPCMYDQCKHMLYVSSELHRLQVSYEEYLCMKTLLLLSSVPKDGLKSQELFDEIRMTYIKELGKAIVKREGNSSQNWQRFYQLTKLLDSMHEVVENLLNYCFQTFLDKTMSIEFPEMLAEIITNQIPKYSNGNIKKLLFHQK
3',5'-cyclic-AMP phosphodiesterase 4B (Homo sapiens), sequence (Q07343 whole entry, looked up): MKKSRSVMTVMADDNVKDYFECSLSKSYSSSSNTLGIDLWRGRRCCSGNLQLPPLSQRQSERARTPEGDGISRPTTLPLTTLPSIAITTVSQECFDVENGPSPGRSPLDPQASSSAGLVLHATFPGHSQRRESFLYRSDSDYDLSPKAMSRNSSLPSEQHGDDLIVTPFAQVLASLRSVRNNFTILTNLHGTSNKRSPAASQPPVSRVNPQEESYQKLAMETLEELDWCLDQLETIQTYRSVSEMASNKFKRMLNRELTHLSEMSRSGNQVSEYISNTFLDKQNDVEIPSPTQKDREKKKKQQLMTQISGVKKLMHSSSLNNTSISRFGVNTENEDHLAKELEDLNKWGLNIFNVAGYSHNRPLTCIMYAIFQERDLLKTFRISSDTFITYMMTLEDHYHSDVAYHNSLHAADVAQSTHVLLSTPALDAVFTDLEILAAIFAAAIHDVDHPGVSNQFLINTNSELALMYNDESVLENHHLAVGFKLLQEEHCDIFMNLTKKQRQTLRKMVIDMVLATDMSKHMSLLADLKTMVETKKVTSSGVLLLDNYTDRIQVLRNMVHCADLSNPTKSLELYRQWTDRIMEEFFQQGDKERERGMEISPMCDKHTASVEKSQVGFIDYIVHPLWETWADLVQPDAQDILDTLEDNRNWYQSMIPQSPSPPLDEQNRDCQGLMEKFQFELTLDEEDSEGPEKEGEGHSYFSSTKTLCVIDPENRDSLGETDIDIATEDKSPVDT
Lysosomal acid glucosylceramidase (Homo sapiens), sequence (P04062 whole entry, looked up): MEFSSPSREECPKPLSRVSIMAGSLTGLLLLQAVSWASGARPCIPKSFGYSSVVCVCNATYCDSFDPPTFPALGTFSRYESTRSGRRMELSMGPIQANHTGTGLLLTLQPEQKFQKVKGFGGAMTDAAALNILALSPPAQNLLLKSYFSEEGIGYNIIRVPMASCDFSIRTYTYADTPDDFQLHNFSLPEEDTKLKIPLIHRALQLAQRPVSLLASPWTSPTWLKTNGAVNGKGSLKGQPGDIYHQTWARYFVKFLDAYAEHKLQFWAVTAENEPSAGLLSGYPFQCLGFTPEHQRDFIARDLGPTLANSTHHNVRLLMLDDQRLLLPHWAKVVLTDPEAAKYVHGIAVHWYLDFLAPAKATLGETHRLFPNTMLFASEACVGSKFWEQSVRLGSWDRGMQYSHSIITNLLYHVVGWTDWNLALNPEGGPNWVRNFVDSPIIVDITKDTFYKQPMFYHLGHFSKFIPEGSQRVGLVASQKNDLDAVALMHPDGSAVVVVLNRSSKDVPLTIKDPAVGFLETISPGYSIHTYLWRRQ

Nc1nc2nc3c(nc2c(=O)[nH]1)CN(c1ccc(C(=O)O)cc1)C3=O
inactive: Potency [1] > 11.4 µM | activity change, negative = inhibition [2] -9.73% | activity change, negative = inhibition [3] 13.8% | activity, negative = inhibition [4] -8.98% | Potency [5] > 46 µM | Potency [6] > 9.22 µM | Potency [7] | Potency [8]

O=C(O)C[C@@H](C(=O)O)c1ccccc1[N+](=O)[O-]
inactive: Potency [1] > 11.4 µM | activity change, negative = inhibition [2] 10.5% | activity change, negative = inhibition [3] 13% | activity, negative = inhibition [4] 6.64% | Potency [5] > 46 µM | Potency [6] > 9.22 µM | Potency [7] | Potency [8]

NCCOC[C@H](N)C(=O)O
inactive: Potency [1] > 11.4 µM | activity change, negative = inhibition [2] 3.26% | activity change, negative = inhibition [3] 11.6% | activity, negative = inhibition [4] -1.46% | Potency [5] > 46 µM | Potency [6] > 9.22 µM | Potency [7] | Potency [8]

NCCNC[C@H](O)CO
inactive: Potency [1] > 11.4 µM | activity change, negative = inhibition [2] -9.92% | activity change, negative = inhibition [3] 7.58% | activity, negative = inhibition [4] 3.6% | Potency [5] > 46 µM | Potency [6] > 9.22 µM | Potency [7] | Potency [8]

CN(CCC(=O)O)S(=O)(=O)c1ccccc1
inactive: Potency [1] > 11.4 µM | activity change, negative = inhibition [2] -0.615% | activity change, negative = inhibition [3] 15.6% | activity, negative = inhibition [4] 11.1% | Potency [5] > 46 µM | Potency [6] > 9.22 µM | Potency [7] | Potency [8]

COc1c2c(c3c(c1CCC(=O)O)OC(C)(C)C=C3)OC(C)(C)C=C2
inactive: Potency [1] > 11.4 µM | activity change, negative = inhibition [2] -1.7% | activity change, negative = inhibition [3] 13.1% | activity, negative = inhibition [4] -3.06% | Potency [5] > 46 µM | Potency [6] > 9.22 µM | Potency [7] | Potency [8]

COc1nc(Cl)nc(Cl)c1Cl (tested in a mixture with another compound)
inactive: Potency [1] > 11.4 µM | activity change, negative = inhibition [2] 2.89% | activity change, negative = inhibition [3] 3.88% | activity, negative = inhibition [4] 7.12% | Potency [5] > 46 µM | Potency [6] > 9.22 µM | Potency [7] | Potency [8]

CC(=O)[C@@]1(N=Nc2ccc(S(N)(=O)=O)cc2)CCOC1=O
inactive: Potency [1] > 11.4 µM | activity change, negative = inhibition [2] -8.54% | activity change, negative = inhibition [3] 5.28% | activity, negative = inhibition [4] 6.55% | Potency [5] > 46 µM | Potency [6] > 9.22 µM | Potency [7] | Potency [8]

NC(N)=NC[C@H](N)C(=O)O
inactive: Potency [1] > 11.4 µM | activity change, negative = inhibition [2] 1.65% | activity change, negative = inhibition [3] 10.9% | activity, negative = inhibition [4] 0.308% | Potency [5] > 46 µM | Potency [6] > 9.22 µM | Potency [7] | Potency [8]

N=C(N)SCCc1ccccn1
inactive: Potency [1] > 11.4 µM | activity change, negative = inhibition [2] -8.38% and 0.949% | activity change, negative = inhibition [3] 3.85% and 12.3% | activity, negative = inhibition [4] -5.15% and -3.19% | Potency [5] > 46 µM | Potency [6] > 9.22 µM | Potency [7] | Potency [8]

S=C1NCN2CCN(CC2)CNC(=S)C(=S)NCN2CCN(CC2)CNC1=S
inactive: Potency [1] > 11.4 µM | activity change, negative = inhibition [2] 3.32% | activity change, negative = inhibition [3] -3.6% | activity, negative = inhibition [4] 3.07% | Potency [5] > 46 µM | Potency [6] > 9.22 µM | Potency [7] | Potency [8]

O=C(O)c1cncc(C(=O)O)c1
inactive: Potency [1] > 11.4 µM | activity change, negative = inhibition [2] 1.97% | activity change, negative = inhibition [3] 3.72% | activity, negative = inhibition [4] 6.17% | Potency [5] > 46 µM | Potency [6] > 9.22 µM | Potency [7] | Potency [8]

CCN1CCC(O)([C@H](C(=O)O)c2ccccc2)CC1
inactive: Potency [1] > 11.4 µM | activity change, negative = inhibition [2] -5.97% | activity change, negative = inhibition [3] 16.2% | activity, negative = inhibition [4] 16.9% | Potency [5] > 46 µM | Potency [6] > 9.22 µM | Potency [7] | Potency [8]
